Compound activity: PubChem, National Center for Advancing Translational Sciences (NCATS)
L3MBTL1 block: L3MBTL1 (human) inhibition. Q9Y468. AlphaScreen L3MBTL1–H3K9me1 peptide binding. Potency, µM (doses to about 57.1 µM), most hits filed as inhibitors. actives 0.66% (n = 230,000). AID 485360; further: nearly all actives have a fitted effect of over 60% in size
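L3MBTL1 50 nM + b-AHA-H3(1-15)K9me1 75 nM, 30 min RT; compound added, 30 min RT; streptavidin donor/Ni-chelate acceptor beads 10 ug/mL each final, 30 min RT dark; AlphaScreen read.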
HttQ103 aggreg: reduces HttQ103-GFP aggregates in PC12 cells; actives 1.1% (n = 220,000); PC12 HttQ103-GFP aggregates, Acumen cytometry, 40 h; AID 1688; Potency, µM (top dose mostly 46.1 µM), hits mostly inhibitors; further: nearly all actives have a fitted effect of over 60% in size
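Inducible Q103 Huntingtin exon 1–GFP PC12 line, 1500 cells/well in phenol red free DMEM with 5% equine and 5% calf serum. Tebufenozide 100 nM induced expression; compounds titrated; aggregates quantified by cytometry.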
KDM4E inh: inhibitors of human JMJD2E histone demethylase; B2RXH2; JMJD2E catalytic domain, FDH-coupled NADH fluorescence (FDH is formaldehyde dehydrogenase); Potency, µM (titrated, usually from 57.1 µM), usual class: inhibitors; actives 1.6% (n = 230,000); active means well fitted inhibition curve with a large enough effect, not every such curve was filed as active; inconclusive means small, poorly fitted or top-dose-only effect, or another doubt; inactive means no such curve, though single readings can be large or run the other way; further: nearly all actives have a fitted effect of over 50% in size
Target sequence (B2RXH2 1-337 limits assumed): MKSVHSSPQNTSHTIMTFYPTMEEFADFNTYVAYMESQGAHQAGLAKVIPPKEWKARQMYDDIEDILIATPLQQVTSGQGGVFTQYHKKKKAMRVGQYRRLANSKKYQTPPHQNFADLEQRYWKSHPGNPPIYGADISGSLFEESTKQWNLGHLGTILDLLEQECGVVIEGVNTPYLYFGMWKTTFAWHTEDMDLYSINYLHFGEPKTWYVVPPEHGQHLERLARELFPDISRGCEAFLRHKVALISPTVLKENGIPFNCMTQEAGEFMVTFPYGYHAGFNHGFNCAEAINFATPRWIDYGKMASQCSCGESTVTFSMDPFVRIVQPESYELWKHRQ
HTT ATP protect: cytoprotection in Huntington HTT-Q103 PC12 cell model; PC12 HTT-Q103 induced, cytoprotection, ATP luminescence, 40 h; Potency, µM (doses to about 56.4 µM), actives largely listed as activators; actives 0.14% (n = 230,000); further: nearly all actives have a fitted effect of over 45% in size
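Compounds added alongside 100 nM tebufenozide, which induces toxic Q103 huntingtin exon 1-GFP in stable PC12 cells; surviving cells quantified by luminescent ATP measurement. Medium: phenol red-free DMEM, 5% equine and 5% calf serum.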
A number is an active result; i = inactive; ? = inconclusive; nt = not tested or not shown; ! = not active in a repeat; [ ] = another dose, or the depositor's remark. A selection: hits, their analogues and other compounds. The true share with any hit is near 1.8%. Unless noted, the call rests on the fitted dose curve; in most records, active means well fitted curve in the direction sought with a large enough effect; inconclusive means small, poorly fitted or top-dose-only effect, or another doubt; inactive means no such curve, though single readings can be large; an effect the other way counts as inactive or inconclusive.

SMILES	L3MBTL1 block	HttQ103 aggreg	KDM4E inh	HTT ATP protect
NS(=O)(=O)c1ccc(-c2ccc(C=O)o2)cc1	i	i	?	i
C=CCn1c(NCc2cc(C)ccc2O)nc2ccccc21	nt	i	i	i
Cc1ccc(C)n1-c1ccc(N(C)C)cc1	nt	i	16µM	i
CCN(CC)CCCNc1oc(-c2ccc(OC)c(OC)c2)nc1C#N	nt	i	2.2µM	i[0.074 µM]
O=C(CN1CCOCC1)Nc1cccc(Br)c1	i	3.2µM	i	i
Cc1ccccc1-c1ccc2ncnc(-n3ccnc3)c2c1	nt	nt	nt	1µM
Cc1ccc2oc(-c3ccccc3)c(C(=O)O)c(=O)c2c1	i	10µM	?	i
C=CCC(C)(O)c1ccccc1 (stereo not drawn)	nt	nt	i	nt
Cc1cc(C)n(CC(=O)N/N=C/c2cc([N+](=O)[O-])ccc2O)n1	?	i	i	i[10 µM]
CCOC(=O)N1CCC(N2CCCC(CO)(Cc3cccc(OC)c3)C2)CC1 (stereo not drawn)	i	0.0006µM	i	nt
COc1cc([N+](=O)[O-])cc(/C=N/NC(=O)Cn2cncn2)c1O	?	i[9.22 µM]	14.1µM	i[10 µM]
Cc1nn(C(C)(C)C)c(OC(=O)c2cccs2)c1S(=O)(=O)c1ccccc1	i[11.4 µM]	13µM	i	i[0.074 µM]
Cc1cc(/C=C2/NC(=O)N(c3ccccc3)C2=O)c(C)n1-c1cccnc1	i	i	20µM	nt
CN1CCc2cc3c(c4c2[C@H]1[C@H](O)c1ccccc1-4)OCO3	i	?	18µM	nt
COC(=O)c1ccc(-c2nc3cc(Cl)c(N)cc3s2)cc1	i	i	2.51µM	i[10 µM]
COCC#Cc1ccc(C2NC(C(=O)O)CCC2C)cc1 (stereo not drawn)	nt	nt	nt	i[10 µM]
CCCCCCCC/C=C\CCCCCCCC(=O)OC[C@@H](O)COP(=O)(O)O	nt	nt	i	i
CCc1c(O)nc(SCC(=O)Nc2ccc(C)cc2)n(C2CCCCC2)c1=O	nt	11µM	i	i[0.074 µM]
O=C(Nc1nc2ccccc2n1CCN1CCOCC1)c1cn(-c2ccccc2)nc1-c1ccccc1	i	?	25µM	i
CCOC(=O)/C=C(\C)Sc1cc(O)c2ccccc2c1O	?	i[9.22 µM]	3.5µM	i[10 µM]
C=C1CC[C@@H]2[C@](C)(CC[C@@H](O)[C@]2(C)CO)[C@@H]1C/C=C1/C(=O)OC[C@H]1O	nt	nt	nt	39.8µM
COc1ccc(-n2c(=O)c(C)nc3cnc(N4CCNCC4)nc32)cc1	nt	nt	nt	i
COc1ccc(Oc2ncc3nc(-c4ccc(OC)cc4)c(=O)n(CCC#N)c3n2)cc1	nt	nt	nt	i
CCNc1ncc2nc(-c3ccccc3)c(=O)n(CCC#N)c2n1	nt	nt	nt	i
CC(=O)N1CCN(c2nc(-c3ccco3)c3c(c2C#N)CC(C)(C)SC3)CC1	i	13µM	?	i
SMILES	L3MBTL1 block	HttQ103 aggreg	KDM4E inh	HTT ATP protect
Cn1c(=O)c(CCc2ccccc2)nc2cnc(OCc3ccccc3)nc21	nt	nt	nt	i
CCOC(=O)CSc1nnc(CCCCCN2C(=O)c3cccc4cccc(c34)C2=O)o1	i	i	?	nt
O=C(Cn1c2[n+](c3ccc(C(F)(F)F)cc31)CCCCC2)Nc1ccc(Br)cc1	nt	i	i	i
CC(=O)N1CCN(c2ccc(Nc3ncnc4c3oc3ccccc34)cc2)CC1	i	18µM	?	i
c1ccc(CNc2cc(-c3ccoc3)ncn2)cc1	nt	nt	nt	i
Oc1ccc(COCc2ccccc2)c2cccnc12	8.9µM	?	?	i
Cc1oc(C(=O)O)cc1COc1cccc2cccnc12	28µM	i	?	i
CCOCC(O)COc1ccc(NC(=O)CC[S+](C)C)cc1 (stereo not drawn)	nt	i	nt	i
O=C(COc1ccc(Br)cc1CNCCc1ccccc1)NCc1ccccc1	i[11.4 µM]	13µM	i	i
Nc1ccc(CCNc2ncnc3c2ncn3[C@@H]2O[C@@H](CO)[C@H](O)[C@@H]2O)cc1	nt	nt	nt	i[1.9 µM]
O=C(CCc1ccccc1)NCC(=O)N/N=C/c1ccc(O)cc1O	i	i[9.22 µM]	6.3µM	i[10 µM]
N=C1/C(=C\c2ccc(SCc3ccccc3)o2)C(=O)N=C2SC=NN12	nt	i	i	i
Oc1ccc2ccccc2c1CN1CCCC1	i	i[9.22 µM]	32µM	i[10 µM]
Cn1nc(C(F)(F)F)c(/C=N/OC(=O)c2ccccc2)c1Sc1ccc(Cl)cc1	nt	14µM	i	i
CC(=O)OC[C@@H]1O[C@@H](O/N=C2/C[C@@H](O)[C@@H](O)[C@@H]3[C@@H]4C(=O)N(C5CCCCC5)C(=O)[C@H]4CC[C@H]23)[C@H](OC(C)=O)[C@H](OC(C)=O)[C@@H]1OC(C)=O	nt	nt	nt	i[10 µM]
COc1ccc(-c2cccc(C3CC=CC4C3C(=O)N(Cc3ccccc3)C4c3cc(C)ccc3F)c2)cc1 (stereo not drawn)	nt	i[9.22 µM]	?	i[10 µM]
